The results in this text go back to PubChem BioAssay (NCI).

The panel holds about 83,000 compounds, 20% with a hit somewhere; the sample as a whole holds those more often.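 Step 1: grow cells in 96-well plates. Step 2: add test compound at a single concentration. Step 3: incubate 48 h. Step 4: record percent growth.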 Unmarked numbers belong to inactive results. The source made the active and inactive calls. Rule for the calls: active = growth percent below 10; inactive = the rest.

Test systems include HCT-15 colon; HT29 colon; SNB-75 CNS; SNB-19 CNS; PC-3 prostate; SK-MEL-5 melanoma; UACC-62 melanoma; LOX IMVI melanoma; SK-MEL-28 melanoma; SK-MEL-2 melanoma; EKVX NSCLC; SN12C renal; UO-31 renal; TK-10 renal; ACHN renal; CAKI-1 renal; A498 renal; CCRF-CEM leukemia; MOLT-4 leukemia; U251 CNS.
Holding throughout (assay): NCI-60 one-dose screen, 48 h (100 = growth as untreated, 0 = no growth, -100 = all killed)
What all share (conditions): 10 µM unless noted

Consider `CC1CN(C2CCCCC2)C(=O)NC1=O` (stereo unspecified), for which the growth was 104% with HCT-15 colon; 105% with HT29 colon; 93.4% with SNB-75 CNS; 97.4% in the test with SNB-19 CNS; 94% in the test on PC-3 prostate; 105% in the test with SK-MEL-5 melanoma. Besides, the growth was 87.5% in the test on UACC-62 melanoma; 101% in the test with LOX IMVI melanoma; 116% with SK-MEL-28 melanoma; 100% with SK-MEL-2 melanoma; 110% in the test with EKVX NSCLC; 92.1% in the test with SN12C renal. For the same compound, the growth in the test on UO-31 renal was 82%; in the test on TK-10 renal it was 101%; with ACHN renal it was 106%; in the test with CAKI-1 renal it was 103%; in the test on A498 renal, 87.9%; in the test with CCRF-CEM leukemia, 106%. Further, in the test with MOLT-4 leukemia, the growth was 85%.

On to `O=C1Nc2ccc(Cl)cc2/C1=C/c1cccs1`, for which the growth with HCT-15 colon is 51.9%; in the test on HT29 colon it was 110%; in the test with SNB-75 CNS, 84.2%; in the test with SNB-19 CNS it was 84.3%; in the test on PC-3 prostate it was 93.4%; with SK-MEL-5 melanoma, 85.7%. The growth with UACC-62 melanoma is 86%; in the test on LOX IMVI melanoma it was 86.7%; with SK-MEL-28 melanoma, 113%; in the test with SK-MEL-2 melanoma, 108%; in the test on EKVX NSCLC it was 68.3%; in the test with SN12C renal, 87.9%. Further, the growth is 44.8% in the test on UO-31 renal; 120% in the test with TK-10 renal; 88.2% with ACHN renal; 79.5% in the test on CAKI-1 renal; 97.5% in the test with A498 renal; 102% with CCRF-CEM leukemia. Besides, in the test with MOLT-4 leukemia, the growth is 91%.

Take `CCC(C)C1NC(=O)C(CCNCS(=O)(=O)O)NC(=O)C(NC(=O)C(CCNCS(=O)(=O)O)NC(=O)C(NC(=O)C(CCNCS(=O)(=O)O)NC(=O)CCCCC(C)C)C(C)O)CCNC(=O)C(C(C)O)NC(=O)C(CCNCS(=O)(=O)O)NC(=O)C(CCNCS(=O)(=O)O)NC(=O)C(C(C)CC)NC1=O` (stereo unspecified): the growth with HCT-15 colon was 99.6%; in the test on HT29 colon, 17.3%; in the test on SNB-75 CNS, 48.5%; in the test with SNB-19 CNS, 54.9%; with U251 CNS it was 33.3%; with PC-3 prostate it was 61.6%. Moreover, the growth is 4.4% (active) with SK-MEL-5 melanoma; 48.8% in the test with LOX IMVI melanoma; 49.8% in the test with SK-MEL-28 melanoma; 39.9% in the test on SK-MEL-2 melanoma; 83.7% in the test with EKVX NSCLC; 63.6% in the test on SN12C renal. In addition, the growth was 75% in the test on UO-31 renal; 94.5% with ACHN renal; 99.4% with CAKI-1 renal; 88.8% in the test on A498 renal; 20.7% with CCRF-CEM leukemia; 66.4% in the test with MOLT-4 leukemia.

With `O=C(O)C1CCN(S(=O)(=O)c2ccc(-c3ccccc3)cc2)CC1`, the growth in the test on HCT-15 colon is 107%; in the test with HT29 colon it was 111%; in the test with SNB-75 CNS, 102%; in the test with SNB-19 CNS, 103%; in the test on PC-3 prostate, 80.9%; with SK-MEL-5 melanoma it was 108%. Also, the growth in the test with UACC-62 melanoma was 94.5%; in the test with LOX IMVI melanoma, 103%; in the test on SK-MEL-28 melanoma, 91.4%; with SK-MEL-2 melanoma, 5.44% (active); in the test with EKVX NSCLC, 103%; with SN12C renal it was 101%. Moreover, the growth with UO-31 renal is 101%; in the test with TK-10 renal, 133%; in the test on ACHN renal, 109%; in the test on CAKI-1 renal, 104%; in the test on A498 renal, 104%; with CCRF-CEM leukemia, 90.1%. In addition, in the test on MOLT-4 leukemia, the growth is 107%.

With `O=C(Nc1ccc(Cl)cc1)Nc1ccccc1CNc1nc(Nc2ccc(OCCN3CCCC3)cc2)ncc1Cl`, the growth is 6.28% (active) in the test on HCT-15 colon; 0.197% (active) with HT29 colon; -17% (active) in the test with SNB-75 CNS; 42% with SNB-19 CNS; -8.19% (active) in the test with PC-3 prostate; 50.2% in the test with SK-MEL-5 melanoma. Besides, the growth with UACC-62 melanoma is 99.3%; in the test with LOX IMVI melanoma, -95.1% (active); in the test with SK-MEL-28 melanoma it was -77.7% (active); with SK-MEL-2 melanoma it was 102%; in the test with EKVX NSCLC it was 33.7%; in the test with SN12C renal, 93.2%. Also, the growth in the test on UO-31 renal was -6.76% (active); in the test on TK-10 renal it was -51.5% (active); in the test on ACHN renal, -54.4% (active); in the test on CAKI-1 renal, 5.67% (active); in the test on A498 renal, 75.6%; with CCRF-CEM leukemia, 4.29% (active). For the same compound, the growth in the test on MOLT-4 leukemia was -13.4% (active).

For `COc1cc(-c2nc3nc4sc(C)c(C)c4c(=O)n3[nH]2)cc(OC)c1OC`, the growth in the test on HCT-15 colon was 73.5%; with HT29 colon, 82.3%; in the test with SNB-75 CNS, 80.1%; with SNB-19 CNS it was 92.9%; in the test on PC-3 prostate, 85.1%; with SK-MEL-5 melanoma, 55.3%. The growth in the test with UACC-62 melanoma is 61.5%; in the test on LOX IMVI melanoma, 81.7%; with SK-MEL-28 melanoma, 87.6%; with SK-MEL-2 melanoma it was 80.1%; in the test with EKVX NSCLC, 88%; with SN12C renal, 93.6%. For the same compound, the growth in the test with UO-31 renal is 54.7%; in the test on TK-10 renal it was 110%; in the test with ACHN renal, 83.2%; in the test on CAKI-1 renal, 61.8%; in the test with A498 renal it was 74.5%; with CCRF-CEM leukemia, 61%. In addition, in the test with MOLT-4 leukemia, the growth is 68.3%.

`Nc1ccc(N=Nc2ccccc2)cc1[N+](=O)[O-]`: the growth in the test on HCT-15 colon is 68.8%; in the test with HT29 colon it was 92%; in the test on SNB-75 CNS it was 73.3%; in the test on SNB-19 CNS, 95.3%; in the test with PC-3 prostate, 83.9%; in the test on SK-MEL-5 melanoma, 93.1%. The growth with UACC-62 melanoma was 73%; in the test with LOX IMVI melanoma it was 77.9%; with SK-MEL-28 melanoma, 119%; in the test on SK-MEL-2 melanoma, 87.2%; in the test on EKVX NSCLC it was 75.2%; in the test on SN12C renal it was 84.6%. Also, the growth in the test on UO-31 renal is 45.9%; in the test with TK-10 renal, 82.8%; in the test with ACHN renal it was 89.9%; in the test with CAKI-1 renal, 66%; with A498 renal it was 109%; in the test on CCRF-CEM leukemia, 97.7%. Also, the growth in the test with MOLT-4 leukemia was 74.1%.

For `O=C(COc1cccc(/C=C2\Oc3ccc4ccccc4c3C2=O)c1)c1ccc(Cl)cc1`, the growth in the test on HCT-15 colon is 72.4%; in the test on HT29 colon, 103%; in the test with SNB-75 CNS, 90.5%; in the test with SNB-19 CNS, 92%; in the test with PC-3 prostate, 77.5%; in the test with SK-MEL-5 melanoma, 89.3%. For the same compound, the growth with UACC-62 melanoma was 82.8%; in the test on LOX IMVI melanoma it was 10.6%; in the test on SK-MEL-28 melanoma, 113%; in the test with SK-MEL-2 melanoma, 57.5%; in the test with EKVX NSCLC it was 92.8%; in the test with SN12C renal, 91.2%. Also, the growth with UO-31 renal is -7.73% (active); in the test on TK-10 renal, 115%; with ACHN renal it was 96.8%; in the test with CAKI-1 renal, 83%; in the test with A498 renal, 132%; in the test with CCRF-CEM leukemia, 25.3%. The growth in the test with MOLT-4 leukemia is 74%.
